The results in this text go back to PubChem BioAssay (NCI).

About 79,000 compounds went through this panel and 15% of them were active in at least one assay; those are over-represented in the sample as a whole. Unmarked numbers belong to inactive results. Active and inactive are the calls of the source. Rule as the data show it: active = growth inhibition above about 70%; inactive = the rest. Where a SMILES comes first, the peptide text is derived from it.

One test is described as follows: NCI Yeast Anticancer Drug Screen. Data for the sgs1 mgt1 strain (AID 161).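 Also: 0% = growth of cultures given vehicle only.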 The settings on record: S. cerevisiae sgs1 mgt1 strain, at 50.0 µM, stronger effect = higher value. A digest of the protocol:
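Growth of a repair-deficient yeast mutant was monitored after compound treatment and expressed as inhibition relative to vehicle-treated cultures.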
With `Cc1cc(=O)n(-c2ccccc2)c(=O)n1-c1nc2ccccc2[nH]1`, the growth inhibition was 14.7%.
Same read-out and setting: the result for `C=CCc1cc(C(=O)C(=O)c2cc(CC=C)c(OC(C)=O)c(OC)c2)cc(OC)c1OC(C)=O` reads 6.45%; that for `Clc1ccc2c(c1)Cc1ccccc1-2`, 34.1%.
The same measure, in the same setting: in the case of `CC(=O)c1cccc(NC(=O)/C(=N\NC(=S)NN)C2C(=O)Nc3ccccc3S2=O)c1` (stereo not given) it was -13.1%.
Still for that read-out and setting: in the case of `COC(=O)CCN(CCC(=O)OC)C1CC1` it was -13.4%.
With `CCOC(=O)/C(C#N)=C/NCC1CC1`, the growth inhibition is 1.6%.
On the same count and under the same terms, the result for `O=c1[nH]c(=O)n(C2CC(O)C(CO)O2)cc1C#Cc1ccc(C(F)(F)F)cc1` (stereo not given) reads 5%; that for `Cc1ccc(C2(c3ccccc3)c3ccccc3C(=O)N2c2ccccc2)cc1` (stereo not given), 97.7% (active); that for `Cc1ccc2c(c1)C(c1ccccc1)(c1ccccc1)OC2=O`, 6.75%.
Same read-out and setting: the result for `COc1ccc(C2S/C(=C\c3cccc([N+](=O)[O-])c3)C(=O)N2NC(=O)Cc2ccccc2)cc1` (stereo not given) reads 3.85%; that for `CSC(=O)/C=C1\SS/C(=C\C(=O)SC)S1`, -13.1%; that for `CCCCCCCCCCCCCCCCCC(=O)N/N=C/c1ccccc1OC`, 9.25%.
On the same count and under the same terms, the result for `N=c1c2ncn(C3OC(COP(=O)(O)O)C(O)C3O)c2ncn1O` (stereo not given) reads -6.6%; that for `CCOc1ccc(NC(=O)CCc2nnc(SC)o2)cc1`, -4.75%.
Turning to `COc1ccc(N(C)C(=S)c2ccccc2)cc1`, the growth inhibition is -15.4%.
Consider `COc1ccc(C(=O)c2ccccc2)c(OC(=O)Nc2ccc(Cl)cc2)c1`, for which the growth inhibition is 14.9%.
Still for that read-out and setting: in the case of `OCc1ccccc1C1CSCSC1` it was -37.5%.
The same measure, in the same setting: the result for `Oc1cc(CN2CCOCCOCCOCCOCC2)c(O)cc1CN1CCOCCOCCOCCOCC1` reads 8.9%; that for `O=C1C(CO)=C[C@@H](O)[C@H]2O[C@@H]12`, 12.6%.
Same read-out and setting: in the case of `Cc1n[nH]c2ccccc2c1=O` it was -21.6%; in that of `O=C(NCc1ccco1)Nc1ccccc1Cl`, -6.2%.
`CCC(O)C(CC)[N+](=O)[O-]` (stereo not given): the growth inhibition is -2.75%.
On the same count and under the same terms, in the case of `CCOC(OCC)c1ccc(O)cc1` it was 20.3%.
Same read-out and setting: the result for `Cc1cc(=O)[nH]c(=O)n1CCCN(C)CCCn1c(C)cc(=O)[nH]c1=O` reads 8.85%.
On the same count and under the same terms, in the case of `OCC1OC(O)C(N=Cc2ccc3c(c2)OCO3)C(O)C1O` (stereo not given) it was -14.2%; in that of `O=C1CC(N2C(=O)C3C4CCC(O4)C3C2=O)C(=O)N1` (stereo not given), 1.3%.
As for `CC12CCCCC1CC(=O)/C(=C\O)C2` (stereo not given), the growth inhibition was 17.9%.
In the case of `COc1cc(C2CC(C)=C(C)CC2C(=O)O)cc(OC)c1OC` (stereo not given), the growth inhibition is 7.25%.
For `O=C(Nc1ccc(Br)cc1)c1ccccc1`, the growth inhibition was 0.35%.
The same measure, in the same setting: in the case of `CC(C/C=C(/C=O)C(C)CC(C)(C)C)CC(C)(C)C` (stereo not given) it was 36.3%; in that of `CC(=O)OC(C(=O)N(c1ccccc1)c1ccccc1)c1ccccc1` (stereo not given), 10.9%; in that of `O=C1NCCN(CCc2ccccc2)C1c1ccccc1` (stereo not given), -8.85%.
Turning to `N#CCCN(CCC#N)c1ccc(/C=C2/C=C(c3ccccc3)OC2=O)cc1`, the growth inhibition was 19.1%.
Same read-out and setting: the result for `CSCCC(N)C(=O)NC(CCSC)C(=O)O` (stereo not drawn) (H-Met-Met-OH; configuration not given here) reads 2.4%; that for `C=CC(C/C(C)=N/Nc1ccc([N+](=O)[O-])cc1[N+](=O)[O-])c1ccccc1` (stereo not given), -17.6%.
With `CC(=O)C1=C(C)N2C(=NC3=C(CCc4ccccc43)C2c2ccc(F)cc2)S1` (stereo not given), the growth inhibition is -15.4%.
On the same count and under the same terms, the result for `CCn1cc(C(=O)O)c(=O)c2ccc(-c3cn[nH]c3C)nc21` reads 34.6%; that for `COc1ccc2c(c1)C1Oc3ccccc3CC1(O)CO2` (stereo not given), 21.3%.
On the same count and under the same terms, the result for `COc1ccc(SSc2ccc(OC)cc2)cc1` reads 12.2%; that for `CC(C)(O)C(F)(F)F`, 27.1%.

The nature of the next test: NCI Yeast Anticancer Drug Screen. Data for the cln2 rad14 strain (AID 165).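 Also: 0% = growth equal to vehicle treated cultures.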 The settings on record: S. cerevisiae cln2 rad14 strain, at 50.0 µM, stronger effect = higher value. The method, boiled down:
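Growth inhibition, relative to vehicle-treated controls, is the read-out. The test organism is a yeast strain with defined genetic alterations, cln2 rad14.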
With `Cc1cc(=O)n(-c2ccccc2)c(=O)n1-c1nc2ccccc2[nH]1`, the growth inhibition is 3.65%.
Still for that read-out and setting: the result for `C=CCc1cc(C(=O)C(=O)c2cc(CC=C)c(OC(C)=O)c(OC)c2)cc(OC)c1OC(C)=O` reads 6.8%.
The same measure, in the same setting: the result for `Clc1ccc2c(c1)Cc1ccccc1-2` reads 7.5%; that for `CC(=O)c1cccc(NC(=O)/C(=N\NC(=S)NN)C2C(=O)Nc3ccccc3S2=O)c1` (stereo not given), -4.15%; that for `COC(=O)CCN(CCC(=O)OC)C1CC1`, 19.6%.
On the same count and under the same terms, in the case of `CCOC(=O)/C(C#N)=C/NCC1CC1` it was 10.6%; in that of `O=c1[nH]c(=O)n(C2CC(O)C(CO)O2)cc1C#Cc1ccc(C(F)(F)F)cc1` (stereo not given), -2.45%.
Turning to `Cc1ccc(C2(c3ccccc3)c3ccccc3C(=O)N2c2ccccc2)cc1` (stereo not given), the growth inhibition is 95% (active).
The same measure, in the same setting: the result for `Cc1ccc2c(c1)C(c1ccccc1)(c1ccccc1)OC2=O` reads 7.95%.
On the same count and under the same terms, in the case of `COc1ccc(C2S/C(=C\c3cccc([N+](=O)[O-])c3)C(=O)N2NC(=O)Cc2ccccc2)cc1` (stereo not given) it was -58.6%.
Still for that read-out and setting: the result for `CSC(=O)/C=C1\SS/C(=C\C(=O)SC)S1` reads -5%; that for `CCCCCCCCCCCCCCCCCC(=O)N/N=C/c1ccccc1OC`, -1.6%; that for `N=c1c2ncn(C3OC(COP(=O)(O)O)C(O)C3O)c2ncn1O` (stereo not given), -18%.
For the compound `CCOc1ccc(NC(=O)CCc2nnc(SC)o2)cc1`, the growth inhibition was -16.4%.
Same read-out and setting: the result for `COc1ccc(N(C)C(=S)c2ccccc2)cc1` reads -37.5%; that for `COc1ccc(C(=O)c2ccccc2)c(OC(=O)Nc2ccc(Cl)cc2)c1`, 3.8%; that for `OCc1ccccc1C1CSCSC1`, -30.9%.
Same read-out and setting: in the case of `Oc1cc(CN2CCOCCOCCOCCOCC2)c(O)cc1CN1CCOCCOCCOCCOCC1` it was -49.1%; in that of `O=C1C(CO)=C[C@@H](O)[C@H]2O[C@@H]12`, 6.8%.
Still for that read-out and setting: in the case of `Cc1n[nH]c2ccccc2c1=O` it was -18.1%; in that of `O=C(NCc1ccco1)Nc1ccccc1Cl`, 45.8%; in that of `CCC(O)C(CC)[N+](=O)[O-]` (stereo not given), 4.05%.
Consider `CCOC(OCC)c1ccc(O)cc1`, for which the growth inhibition is -19.2%.
Still for that read-out and setting: in the case of `Cc1cc(=O)[nH]c(=O)n1CCCN(C)CCCn1c(C)cc(=O)[nH]c1=O` it was -0.9%.
On the same count and under the same terms, in the case of `OCC1OC(O)C(N=Cc2ccc3c(c2)OCO3)C(O)C1O` (stereo not given) it was 1.45%.
Still for that read-out and setting: in the case of `O=C1CC(N2C(=O)C3C4CCC(O4)C3C2=O)C(=O)N1` (stereo not given) it was -0.6%; in that of `CC12CCCCC1CC(=O)/C(=C\O)C2` (stereo not given), -29.1%; in that of `COc1cc(C2CC(C)=C(C)CC2C(=O)O)cc(OC)c1OC` (stereo not given), 30.1%.
For the compound `O=C(Nc1ccc(Br)cc1)c1ccccc1`, the growth inhibition is -31.5%.
On to `CC(C/C=C(/C=O)C(C)CC(C)(C)C)CC(C)(C)C` (stereo not given), for which the growth inhibition is -24.1%.
Still for that read-out and setting: the result for `CC(=O)OC(C(=O)N(c1ccccc1)c1ccccc1)c1ccccc1` (stereo not given) reads 18.2%; that for `O=C1NCCN(CCc2ccccc2)C1c1ccccc1` (stereo not given), -31.9%; that for `N#CCCN(CCC#N)c1ccc(/C=C2/C=C(c3ccccc3)OC2=O)cc1`, 7.75%.
The same measure, in the same setting: in the case of `CSCCC(N)C(=O)NC(CCSC)C(=O)O` (stereo not drawn) (H-Met-Met-OH; configuration not given here) it was -25.1%.
For the compound `C=CC(C/C(C)=N/Nc1ccc([N+](=O)[O-])cc1[N+](=O)[O-])c1ccccc1` (stereo not given), the growth inhibition is -54.4%.
The same measure, in the same setting: in the case of `CC(=O)C1=C(C)N2C(=NC3=C(CCc4ccccc43)C2c2ccc(F)cc2)S1` (stereo not given) it was 11.3%.
Still for that read-out and setting: the result for `CCn1cc(C(=O)O)c(=O)c2ccc(-c3cn[nH]c3C)nc21` reads 4.45%.
Same read-out and setting: in the case of `COc1ccc2c(c1)C1Oc3ccccc3CC1(O)CO2` (stereo not given) it was 26.5%; in that of `COc1ccc(SSc2ccc(OC)cc2)cc1`, 1.95%.
Regarding `CC(C)(O)C(F)(F)F`, the growth inhibition is 12.2%.
